From PubChem
An excerpt weighted towards active compounds, which were near 4.1% of everything screened.
DAX1 inh-1: DAX1 (NR0B1) inhibitors, primary screen, cell-based, HEK293, Gal4-DAX1, luciferase luminescence | Nuclear receptor subfamily 0 group B member 1 (Homo sapiens), P51843 | HEK293 Gal4-DAX1 luciferase reporter | inhibition, % at 6.75 µM | actives 0.99% (n = 340,000) | AID 504766, 2011;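 active = inhibition above the mean over all tested compounds plus 3 SD, cut at about 4.2% in these data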;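 note: inhibition shows as a rise in luminescence from relieved DAX1 repression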
DAX1 inh-2: DAX1 (NR0B1) inhibitors on StAR promoter, primary screen, cell-based, luminescence, SF-1 (NR5A1), full-length DAX-1. HEK293T StAR-luciferase reporter, SF-1/DAX-1 repression relief. inhibition, % at 6.8 µM. actives 1.1% (n = 370,000);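 active = inhibition above the mean over all tested compounds plus 3 SD, cut at about 3.6% in these data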;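 note: higher inhibition means more luminescence from relief of DAX-1 repression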
hgDAF-12 ag: H. glycines DAF-12 receptor agonists, primary screen, cell-based, luminescence, HEK293, GAL4 fusion, UAS-luciferase. Nuclear hormone receptor DAF-12 (Heterodera glycines), GAL4 fusion. HEK293 GAL4-hgDAF12 UAS-luciferase reporter, agonist luminescence; normalized to butyrate control. activation, % at 6.8 µM. actives 1.8% (n = 370,000). AID 687014, 2013;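 active = activation above a cutoff set at the mean of all screened compounds plus 3 SD, cut at about 10% in these data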
hcDAF-12 act: H. contortus DAF-12 nuclear receptor activators, primary screen, cell-based, luminescence, HEK293, lit1-tk-luc reporter. actives 1.4% (n = 370,000). HEK293 hcDAF-12 lit1-tk-luc reporter; 0% DMSO, 100% Δ7-dafachronic acid. activation, % at 6.8 µM. AID 652067, 2013;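 active = activation above the mean of all tested compounds plus 3 SD, cut at about 5.5% in these data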
ssDAF12 agonist: S. stercoralis DAF-12 nuclear receptor activators, primary screen, cell-based, luminescence, HEK293, GRIP1 co-expression, lit1-tk-luc; HEK293 ssDAF-12/GRIP1 lit1-tk-luc reporter; % of 3 µM dafachronic acid response; actives 1% (n = 370,000); Nuclear hormone receptor DAF-12 (Strongyloides stercoralis); activation, % at 6.8 µM;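 active = activation above the mean over all tested compounds plus 3 SD, cut at about 0.9% in these data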
DAX1 conf: DAX1 (NR0B1) inhibitors relieving SF-1 repression, confirmation, cell-based, luminescence, HEK293T, full-length DAX-1, SF-1 activated StAR promoter | HEK293T StAR-promoter luciferase reporter, SF-1/DAX-1 repression | inhibition, % at 6.8 µM | actives 87% (n = 2,400) | shares compounds with DAX1 inh-2;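 active = inhibition above the average of every tested compound plus 3 SD, cut at about 3.8% in these data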
SF1 mutant ctr: StAR reporter signal changes without DAX1, counter-screen for DAX1 inhibitor project, cell-based, luminescence, AF-2 mutant SF-1, transactivation | AID 652136, 2013 | HEK293 StAR-luciferase, SF-1 AF2 mutant | actives 78% (n = 2,400) | inhibition, % at 6.8 µM | shares compounds with DAX1 inh-2;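 active = inhibition above the mean of all tested compounds plus 3 SD, cut at about 3% in these data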
LXRb hcDAF ctr: LXR agonists, Gal4 luciferase reporter, confirmation, counter-screen for hcDAF-12 agonist project, cell-based, luminescence, HEK293, H. contortus campaign; shares compounds with hcDAF-12 act; HEK293 Gal4-LXR tk-luc reporter, 24 h; normalized: DMSO 0%, positive control 100%; activation, % at 6.8 µM; 3,400 tested, under 10 active; AID 743027, 2013;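 active = mean percent activation of the reporter above a cutoff set as the average over tested compounds plus their standard deviation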
Target sequence (P55055 whole entry, looked up, the tested form may be a part): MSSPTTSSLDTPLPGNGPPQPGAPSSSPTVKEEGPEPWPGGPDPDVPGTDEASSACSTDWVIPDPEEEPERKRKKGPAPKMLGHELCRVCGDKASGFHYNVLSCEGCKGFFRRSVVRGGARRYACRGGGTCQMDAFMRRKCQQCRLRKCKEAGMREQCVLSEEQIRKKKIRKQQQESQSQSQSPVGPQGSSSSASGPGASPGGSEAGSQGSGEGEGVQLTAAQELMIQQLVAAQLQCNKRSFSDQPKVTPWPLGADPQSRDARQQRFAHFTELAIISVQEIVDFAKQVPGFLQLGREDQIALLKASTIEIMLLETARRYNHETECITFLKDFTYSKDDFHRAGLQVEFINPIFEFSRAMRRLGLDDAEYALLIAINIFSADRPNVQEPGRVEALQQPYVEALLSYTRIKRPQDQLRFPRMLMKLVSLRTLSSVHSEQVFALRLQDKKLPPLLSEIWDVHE
hcDAF12 conf: H. contortus DAF-12 receptor agonists, confirmation, cell-based, luminescence, HEK293, lit1-tk-luc, triplicate | activation, % at 6.8 µM | AID 743032, 2013 | HEK293 hcDAF-12 lit1-tk-luc reporter; % of Δ7-dafachronic acid response | shares compounds with hcDAF-12 act | actives 61% (n = 3,400);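 active = mean activation across triplicate tests above the threshold derived from the earlier primary screen, cut at about 5.5% in these data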
hgDAF12 conf: H. glycines DAF-12 receptor agonists, confirmation, cell-based, luminescence, HEK293, GAL4-LBD fusion | HEK293 GAL4-hgDAF12 luciferase reporter, agonist mode; percent of butyrate response | actives 80% (n = 3,300) | activation, % at 6.8 µM | shares compounds with hgDAF-12 ag | AID 743050, 2013;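 active = mean activation over triplicate wells above the hit cutoff derived from the earlier primary screen, cut at about 11% in these data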
LXRb DAF12 ctr: LXR agonists, Gal4 luciferase reporter, confirmation, counter-screen for hgDAF-12 agonist project, cell-based, luminescence, HEK293, H. glycines campaign | shares compounds with hgDAF-12 ag | 24 h | activation, % at 6.8 µM | 3,300 tested, under 10 active;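 active = mean activation of the triplicate above a set limit carried over from the primary screen, none filed active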
Hits are given with their value; 0 = inactive; - = no result shown.

SMILES | DAX1 inh-1 | DAX1 inh-2 | hgDAF-12 ag | hcDAF-12 act | ssDAF12 agonist | LXRb hcDAF ctr | hcDAF12 conf | others
COc1ccc2c3c([nH]c2c1)[C@H](C=C(C)C)N1C(=O)[C@@H]2CCCN2C(=O)[C@@H]1C3 | - | 0 | 0 | 0 | 0 | - | -
CC12CC[C@H]3[C@@H](CCC4(O)C[C@H](O)CCC34/C=N/NC(=O)c3ccccc3O)C1(O)CCC2C1=CC(=O)OC1 (some centres not stated) | 0 | 0 | 0 | 16.6 | 0 | 0 | 6.8
COc1ccc(-n2nc(C(=O)NCC(=O)N3CCC4(CC3)OCCO4)c3ccccc3c2=O)cc1Cl | 0 | 0 | 13.7 | 6.6 | 0 | 0 | 0 | hgDAF12 conf=11.6;LXRb DAF12 ctr=0
CN1C(=O)NC(=O)[C@]2(Cc3ccccc3N3CCN(c4ccccc4)CC32)C1=O (some centres not stated) | 0 | 0 | 0 | 0 | 0 | - | -
CC(C)C(CN1CCC(C)(c2cccc(O)c2)[C@@H](C)C1)NC(=O)C1Cc2ccc(O)cc2CN1 (some centres not stated) | - | 0 | 0 | 0 | 0 | - | -
Nc1cc(C(=O)Nc2ccccc2F)ccc1N1CC2CC(C1)c1cccc(=O)n1C2 (configuration not stated) | 0 | 0 | 0 | 7.0 | 0 | 0 | 0
CC(=NCCc1ccccc1)c1c(O)n(C)c(=O)n(C)c1=O | 0 | 0 | 0 | 0 | 0 | - | -
CC(C)[C@H](NC(=O)N1C[C@H]2C[C@@H](C1)c1cccc(=O)n1C2)C(=O)Nc1ccccc1F | 0 | 0 | 0 | 0 | 0 | - | -
Cn1c(O)c(/C=C2\C=Nc3ccccc32)c(=O)n(C)c1=O | 0 | 0 | 0 | 7.7 | 0 | 0 | 0
CC12CC[C@H]3[C@@H](CCC4(O)C[C@H](O)CCC34/C=N/NC(=O)c3ccccc3F)C1(O)CCC2C1=CC(=O)OC1 (some centres not stated) | 0 | 0 | 0 | 0 | 0 | - | -
Cc1cc(/C=C2\C(=O)NC(=O)N(c3ccc(Br)cc3)C2=O)c(C)n1C | 0 | 0 | 0 | 7.1 | 0 | 0 | 0
CC/C(=N\NC(=O)c1ccccc1Cl)c1c(O)n(C2CCCCC2)c(=O)[nH]c1=O | 0 | 0 | 0 | 0 | 0 | - | -
CC[C@H](C)[C@@H]1OC(=O)[C@H](C(C)C)N(C)C(=O)[C@H](C(C)C)NC(=O)[C@@H](C)[C@@H](CCCC#CBr)OC(=O)[C@H](C(C)C)N(C)C(=O)C2CCCN2C1=O (some centres not stated) | - | - | 0 | 0 | 0 | - | -
Cc1ccc2c(c1N)C(=O)c1ccccc1C2=O | 0 | 5.3 | 15.9 | 0 | 0 | - | - | DAX1 conf=10.7;SF1 mutant ctr=5.8;hgDAF12 conf=13.2;LXRb DAF12 ctr=0
COc1ccccc1CCNCc1cc2c(cc1[N+](=O)[O-])OCO2 | 0 | 0 | 0 | 8.4 | 0.9 | 0 | 0
COc1ccc(C)cc1NC(=O)N1CCC2(CC1)OCCO2 | 0 | 0 | 0 | 0 | 0 | - | -
CC1CC(OP(O)(=S)c2ccc(N(C)C)cc2NC(=O)c2cccs2)CC(C)(C)C1 (configuration not stated) | 0 | 0 | 10.8 | 8.8 | 0 | 0 | 0
Cc1ccc(-c2nc3ccc(Cl)cc3n2OC(=O)N(C)C)cc1 | 0 | 0 | 13.9 | 0 | 0 | - | - | hgDAF12 conf=11.9;LXRb DAF12 ctr=0
O=C(Nc1ccccc1)N1Cc2cc(Br)ccc2-n2nncc2C1 | - | 0 | 0 | 0 | 0 | - | -
Cc1ccc(OCCOc2cccc(C=C3C(=O)NC(=O)NC3=O)c2)cc1 | 0 | 0 | 12.4 | 6.6 | 1.1 | 0 | 7.3
NC(Cc1ccccc1)[P+](=O)O (configuration not stated) | - | 0 | 0 | 0 | 0 | - | -
Cc1ccc(-c2nc(N3CCOCC3)s[n+]2-c2ccccc2)cc1 | 0 | 4.0 | 15.4 | 12.1 | 1.5 | 0 | 0 | hgDAF12 conf=0;LXRb DAF12 ctr=0
COc1cc(/C=C2/C(=O)NC(=O)N(c3ccccc3)C2=O)ccc1O | 0 | 0 | 0 | 7.0 | 0 | 0 | 0
CC/C(=N\NC(=O)c1ccccc1)c1c(O)n(C2CCCCC2)c(=O)[nH]c1=O | 0 | 4.8 | 14.6 | 0 | 0 | - | - | DAX1 conf=0;SF1 mutant ctr=0;hgDAF12 conf=0;LXRb DAF12 ctr=0
CC[C@H](C(N)=O)N1CCCC1=O | - | 0 | 0 | 0 | 0 | - | -
COc1ccc(Br)cc1CNCCc1ccc2c(c1)OCO2 | 0 | 0 | 0 | 0 | 0 | - | -
CC(=O)N1c2ccccc2C(c2ccccc2)=NCC1C(=O)NCc1ccccc1 (configuration not stated) | - | 0 | 0 | 0 | 0 | - | -
O=C1NC(=O)[C@]2(Cc3ccccc3N3CCN(c4ccccc4)CC32)C(=O)N1c1ccccc1 (some centres not stated) | 0 | 0 | 0 | 7.6 | 1.8 | 0 | 0
CC(=Nc1ccccc1N)c1c(O)n(C)c(=O)n(C)c1=O | 4.5 | 0 | 0 | 6.6 | 0 | 0 | 0
